In PMC4336329 (PLoS ONE, 2015):
Out of some 310,000 compounds screened, about 14,000 (4.5%) showed an effect of 50% or more. Effects have a minus sign here. The list comes from a sample in which strong results are over-represented; it also holds similar structures and randomly drawn compounds.

Target: human ether-à-go-go-related gene (hERG) potassium channel (human, UniProt Q12809)
Assay: primary screen, population patch clamp on CHO cells stably expressing hERG; higher = less effect of the substance
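Also: peak tail current of the secondary pulse compared with the same well before compound.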

Chain of human ether-à-go-go-related gene (hERG) potassium channel (Q12809 whole entry, looked up): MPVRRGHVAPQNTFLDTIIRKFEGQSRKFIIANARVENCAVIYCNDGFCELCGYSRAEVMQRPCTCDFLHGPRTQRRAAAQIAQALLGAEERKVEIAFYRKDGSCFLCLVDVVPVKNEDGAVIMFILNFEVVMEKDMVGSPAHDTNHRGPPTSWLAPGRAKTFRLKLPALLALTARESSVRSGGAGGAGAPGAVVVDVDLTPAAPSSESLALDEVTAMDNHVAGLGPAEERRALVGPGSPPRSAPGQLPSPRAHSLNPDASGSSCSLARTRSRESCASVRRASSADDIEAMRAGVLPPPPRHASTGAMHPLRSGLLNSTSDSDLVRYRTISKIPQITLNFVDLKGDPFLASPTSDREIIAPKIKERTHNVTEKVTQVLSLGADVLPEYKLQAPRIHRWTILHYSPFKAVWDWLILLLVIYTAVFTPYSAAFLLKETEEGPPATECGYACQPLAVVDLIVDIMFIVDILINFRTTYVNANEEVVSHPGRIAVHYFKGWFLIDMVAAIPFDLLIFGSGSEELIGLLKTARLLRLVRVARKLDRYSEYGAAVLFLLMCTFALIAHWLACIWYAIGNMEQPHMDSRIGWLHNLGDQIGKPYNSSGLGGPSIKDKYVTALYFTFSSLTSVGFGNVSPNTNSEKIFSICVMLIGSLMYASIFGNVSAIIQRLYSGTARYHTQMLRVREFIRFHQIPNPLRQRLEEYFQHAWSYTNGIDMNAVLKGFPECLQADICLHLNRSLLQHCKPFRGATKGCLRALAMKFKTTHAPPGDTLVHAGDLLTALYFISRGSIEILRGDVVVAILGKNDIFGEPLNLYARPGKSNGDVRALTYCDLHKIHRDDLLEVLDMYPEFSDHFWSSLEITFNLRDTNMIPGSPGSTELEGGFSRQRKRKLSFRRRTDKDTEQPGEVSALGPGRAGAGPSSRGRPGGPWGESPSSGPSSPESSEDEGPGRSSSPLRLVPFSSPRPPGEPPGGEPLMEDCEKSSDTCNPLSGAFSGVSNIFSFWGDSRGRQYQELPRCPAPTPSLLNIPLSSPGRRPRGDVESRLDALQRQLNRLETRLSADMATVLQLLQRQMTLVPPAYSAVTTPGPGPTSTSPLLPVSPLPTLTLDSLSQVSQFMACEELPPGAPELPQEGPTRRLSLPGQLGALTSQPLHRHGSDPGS

SMILES | hERG current change (%, negative = inhibition) at 10uM [%]
COc1ccc(C2CC(=O)c3cnn(-c4nc(C)cc(C)n4)c3C2)cc1OC (centres unmarked) | -4.84
Cc1ccsc1C(=O)C1CCCN(Cc2cnn(C)c2)C1 (centres unmarked) | 12
COCCNC(=O)c1cccc(OC2CCN(Cc3cccc(SC)c3)CC2)c1 | -35.2
O=C(Nc1ccc(Oc2ccc(NC(=O)c3ccco3)c(NC(=O)c3ccco3)c2)cc1)c1ccco1 | -13.5
COc1ccc(C(CNC(=O)c2cc3ccccc3cc2OC)N2CCCC2)cc1 (centres unmarked) | -67.5
O=C1N(c2ccccc2)C[C@@H]2C[C@@H](c3cccs3)N3CCC[C@@]123 | -11.5
COc1ccc(-c2nnnn2-c2ccccc2OC)cc1 | -9.02
CCCCN(C)CCNC(=O)c1cc2cc3ccc(OC)cc3nc2o1 | -43
CCN(CC)CC(C)OC(=O)c1cc(OC)c(OC)c(OC)c1.Cl (centres unmarked) | -11.5
O=C(Nc1cc(Oc2ccccc2)cc([N+](=O)[O-])c1)C12CC3CC(C1)CC(n1cnc(Cl)n1)(C3)C2 | 13.9
O=[N+]([O-])c1ccccc1Sc1nccn1Cc1ccccc1 | -21.6
Cl.O=[N+]([O-])c1ccccc1/C=N/NC1=NCCCCC1 | -39.3
COCCNc1oc(-c2ccco2)nc1S(=O)(=O)c1ccccc1 | 2.69
Cc1ccc[n+](Cc2ccc([N+](=O)[O-])cc2)c1.[Br-] | 27.1
COc1ccc(-n2c(CN3CCOCC3)nc3ccccc3c2=O)c(OC)c1 | 22.9
Cc1[nH]c2ccccc2c1SCc1nnc(SCc2ccccc2)n1C | 4.6
CCN1CCN(C(=O)C2CCN(c3nnc(-n4c(C)ccc4C)s3)CC2)CC1 | -13
CC1(C)CC2CC(C)(CN2CC(O)c2ccccc2)C1.O=C(O)C(=O)O (centres unmarked) | -42.5
CCCCn1c(=N)n(CC(O)COc2ccc(C)cc2)c2ccccc21.Cl (centres unmarked) | -81.8
CC1CCN(C(=O)COc2ccc3ccccc3c2Br)CC1 | 11.8
COC(=O)c1ccc([C@H](NC(=O)c2ccco2)[C@]2(C)C[C@H]2C2CCCCC2)cc1 | 9.14

SMILES | hERG current change (%, negative = inhibition) at 10uM [%]
Cc1sc2ncn(CC(=O)NCC(=O)N3CCC4(CC3)OCCO4)c(=O)c2c1C | -4.54
CSC1=NC2(CC(c3ccccc3)Oc3cc(O)ccc32)CC(C)(C)N1 (centres unmarked) | -76.1
Cc1cccc(N2CCN(C(=O)Cn3nc(Cc4ccncc4)c4ccccc4c3=O)CC2)c1C | -61.3
CS(=O)(=O)N(CC(=O)N1CCN(c2ccc(F)cc2)CC1)c1cccc(Cl)c1 | -49.9
COc1ccc(CNC(=O)c2oc3ccc(S(=O)(=O)N4CCOCC4)cc3c2C)cc1 | 7.71
O=C(c1ccc(Cl)cc1)N1CCC(O)(CSc2ccc(Cl)cc2)CC1 | -44.4
CC(C)(C)n1nnnc1C(c1cccs1)N1CCN(Cc2ccc3c(c2)OCO3)CC1 (centres unmarked) | -19.4
Cc1nnc(NCCc2ccccc2)c2ccccc12 | -18.1
COc1ccc2sc(-c3ccc(SC)cc3)c(C#CC(C)(C)O)c2c1 | 11.6
NS(=O)(=O)c1ccc(CCNc2nc3c(-c4cccc(F)c4)nnn3c3ccccc23)cc1 | 21.5
CCn1c(SCC(=O)N2c3ccccc3CC2C)nnc1-c1ccco1 (centres unmarked) | -17.6
Cc1ccc(-c2nc(C#N)c(NCCN3CCCCC3)o2)cc1 | -55.8
O=C(O)CNC(=O)c1ccccc1Br | 9.63
Cc1cc(S(=O)(=O)N2CCOCC2)ccc1OCC(=O)Nc1cccc(C(F)(F)F)c1 | 19.8
C/C(=N\NC(=S)Nc1cc(S(=O)(=O)N2CCOCC2)ccc1Cl)c1ccc(N2CCOCC2)cc1 | 6.22
COc1cc(OC)cc(C(=O)Nc2ccc3nc4n(c(=O)c3c2)CCCCC4)c1 | -48.7
CCOC(=O)c1c(CCl)nc2ccccc2c1-c1ccccc1 | 5.72
COc1ccc(CCN(C)CC(O)COc2c(C)ccc(C)c2C)cc1OC (centres unmarked) | -76
Cc1ccc(Cn2c(=N)c(C#N)cc3c(=O)n4cccc(C)c4nc32)cc1 | -13
CC(C)(C)c1ccc(C(=O)OCCN2CCCCC2)cc1.Cl | -47.6
c1cn(-c2ccc(-c3ccnc4ncnn34)cc2)cn1 | -27.2

SMILES | hERG current change (%, negative = inhibition) at 10uM [%]
O=C(c1cc(-c2ccc(Cl)cc2)nc2ccccc12)N1CCOCC1 | -68.8
O=C(COC(=O)CNS(=O)(=O)c1ccc(F)c(F)c1F)NC1CCCC1 | 4.16
COCCCNC(=O)CNC(=O)c1nn(-c2ccc(OC)c(Cl)c2)c(=O)c2ccccc12 | 8.9
CC1CC(C)CN(CCCn2c(=S)[nH]c3ccccc3c2=O)C1 (centres unmarked) | -53
COc1cccc(-c2nc(CS(=O)(=O)CC(=O)NCCc3ccc(OC)cc3OC)c(C)o2)c1 | -13
COc1ccc(CCNC(=O)COC(=O)/C=C/c2ccc(OC)c(OC)c2)cc1 | -16
CC(C)(C)NC(=O)CSC(=Nc1ccc(F)cc1)NC#N | -72.3
COc1cc(OC)c(OC)cc1CN1CCN(C(=O)Cc2ccccc2)CC1.O=C(O)C(=O)O | 5.5
CCn1cc(C(=O)NCC(C)C)c(=O)c2cc(F)c(N3CCN(C(=O)c4ccco4)CC3)cc21 | -59.9
CN(C(=O)COC(=O)c1ccc2c(c1)NC(=O)CS2)C1CCS(=O)(=O)C1 (centres unmarked) | 31.3
O=C(Nc1cccc(C(=O)N2CCCC2)c1)c1ccccc1 | 2.2
O=C(Nc1ccc(Oc2ccccc2)nc1)C1CCN(Cc2cccc(F)c2)CC1 | -49.8
CN(CCNC(=O)C1CC(=O)N(c2ccc(F)c(Cl)c2)C1)Cc1ccccc1 (centres unmarked) | -52.5
COc1cccc(C(=O)N/N=C(/c2ccccc2)c2ccccn2)c1 | 6.88
CCOC(=O)C1CCCN(C(=O)c2ccc(CNc3c(N4CCC(C)CC4)c(=O)c3=O)cc2)C1 (centres unmarked) | 5.83
CCc1ccc(NC(=O)CN2CCCN(S(=O)(=O)c3ccc(F)cc3)CC2)cc1 | -63.9
O=C(O)c1ccccc1OC(C(=O)Nc1cc(Cl)cc(Cl)c1)c1ccccc1 (centres unmarked) | 13.5
CCn1c(COc2ccc(Cl)cc2)nnc1SCC(=O)Nc1ccc2c(c1)OCO2 | 3.98
O=C(CSc1nncn1-c1ccccn1)Nc1ccccc1Cl | 4.16
CCOC(=O)c1c(CSc2ccccc2)n(C)c2ccc(O)cc12 | 21.3
O=C(C[n+]1cc(-c2ccccc2)n2c1CCCCC2)c1ccc(Cl)cc1.[Br-] | -23.4

SMILES | hERG current change (%, negative = inhibition) at 10uM [%]
CN1C(=O)NC(c2ccccc2[N+](=O)[O-])C2=C1CCCC2=O (centres unmarked) | 10.1
O=C(CCN1C(=O)/C(=C/c2ccccc2F)SC1=S)NCCCn1ccnc1 | -38.1
CCCN(CC1CC1)C(=S)NC(=O)c1ccccc1Br | -4.58
CCn1cc(/C=C(\NC(=O)c2cc(OC)c(OC)c(OC)c2)C(=O)NCCN2CCOCC2)c2ccccc21 | 10.8
CCCn1c(N)c(N(CCOC)C(=O)c2ccc([N+](=O)[O-])c(C)c2)c(=O)[nH]c1=O | 35.8
O=C(CNC(=O)/C(=C/c1ccccc1)NC(=O)c1ccc(Br)cc1)OCc1ccccc1 | -64
O=C(CNC(=O)c1ccc(Oc2ccccc2)cc1)OCc1ccc(Br)cc1 | -0.714
COc1cc(OC)cc(Oc2ccc(S(=O)(=O)N3CCCCC3)cc2[N+](=O)[O-])c1 | 1.5
O=C(NCCCN1CCOCC1)c1cccc(S(=O)(=O)Nc2ccc(F)cc2)c1 | -23.3
CCOC(=O)c1ccc(NC(=O)CCSCCc2ccccn2)cc1 | 0.702
C=CCN(c1ccccc1)S(=O)(=O)c1cccc(C(=O)NC2CCC(O)CC2)c1 (centres unmarked) | -7.48
O=C(CNC(=O)C1COc2ccccc2O1)N/N=C/c1ccc([N+](=O)[O-])cc1 (centres unmarked) | -71.8
CC(=O)c1ccc(N(C(=O)CNC(=O)c2ccco2)C(C(=O)NC2CCCC2)c2ccncc2)cc1 (centres unmarked) | 20.3
COC(=O)c1sc(S(=O)(=O)NCc2cccs2)c(C(=O)OC)c1C | -19.1
Cn1c2ccccc2c2ncn(Cc3ccc(F)cc3)c(=O)c21 | 8
Cc1cccc(-c2nc(S(=O)(=O)c3ccc(F)cc3)c(NCCCN3CCOCC3)o2)c1 | -69.4
CCOc1ccc(C(=O)N2CCCC2)cc1OC | -14.7
O=[N+]([O-])c1ccc(NC(=S)N2CCN(S(=O)(=O)c3ccccc3)CC2)cc1 | -24.6
COc1ccc(/C=N/NC(=O)CNc2ccc(Br)cc2)c(C(=O)O)c1OC | 13.9
CCN(CC)C1=NC=CC(c2ccccc2)=CC1C (centres unmarked) | -55.1
